The record followed here is PubChem BioAssay.

Values without a mark were called inactive. The source made the active and inactive calls.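 Rule for the calls: active = thallium flux through the channel raised or lowered by more than 3 SD from vehicle-only wells, actives on both sides; inactive = the rest.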

What all share (experiment): modulators of BK channel variants, profiling panel, selectivity assay, cell-based, U2OS BacMam, thallium flux, beta subunits (AID 1259406);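 note: initial slope of Thallos dye fluorescence rise after thallium is added; log ratio against the mean of 0.3% DMSO vehicle wells on the same plate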
In one test the test system is F380Y/beta2Delta. The settings on record: at 30 µM.
The next test concerns F380Y/beta4. The settings on record: at 30 µM.
The target of test [1] is Calcium-activated potassium channel subunit alpha-1 (Homo sapiens) + Leucine-rich repeat-containing protein 26 (Homo sapiens) (UniProt Q12791+Q2I0M4). The settings on record: F380Y/Slo1WT/gamma1, at 30 µM.
Sequence of Calcium-activated potassium channel subunit alpha-1 (Homo sapiens) + Leucine-rich repeat-containing protein 26 (Homo sapiens) (Q2I0M4 whole entry, looked up, one chain of several): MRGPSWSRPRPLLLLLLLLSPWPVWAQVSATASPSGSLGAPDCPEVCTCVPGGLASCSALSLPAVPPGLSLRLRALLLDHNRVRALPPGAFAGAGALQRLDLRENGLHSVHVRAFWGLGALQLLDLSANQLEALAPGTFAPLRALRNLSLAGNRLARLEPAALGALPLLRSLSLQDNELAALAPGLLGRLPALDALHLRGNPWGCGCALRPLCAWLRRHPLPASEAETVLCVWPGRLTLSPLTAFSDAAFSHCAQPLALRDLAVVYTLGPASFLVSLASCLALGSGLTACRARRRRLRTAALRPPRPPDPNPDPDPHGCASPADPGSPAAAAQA
For a further test, the system named is R275C. The settings on record: at 30 µM.
The test system of another test is R275C/beta1. The settings on record: at 30 µM.
The subject of a further test is R275C/beta2Delta. The settings on record: at 30 µM.
Another test concerns R275C/beta4. The settings on record: at 30 µM.
The next test concerns R275C/Slo1WT/beta2. The settings on record: at 30 µM.

As to `Nc1nc2c(ncn2CCC(CO)CO)c(=O)[nH]1`, the log fold change Tl+ flux is -0.015 in the test with F380Y/beta2Delta; -0.0159 in the test with F380Y/beta4; -0.013 in test [1]; 0.00432 in the test on R275C; 0.00335 in the test on R275C/beta1; 0.0147 in the test with R275C/beta2Delta. The log fold change Tl+ flux was -0.0144 in the test with R275C/beta4 and -0.0115 in the test with R275C/Slo1WT/beta2.
Regarding `COc1ccc(C2CNC(=O)C2)cc1OC1CCCC1` (stereo not given), the log fold change Tl+ flux was -0.0248 with F380Y/beta2Delta; -0.115 (active) with F380Y/beta4; -0.000443 in test [1]; 0.0314 in the test with R275C; 0.031 with R275C/beta1; -0.00816 in the test on R275C/beta2Delta. The log fold change Tl+ flux with R275C/beta4 is 0.0303; in the test on R275C/Slo1WT/beta2, 0.00671.
For the compound `Cc1[nH]c(=O)c(C#N)cc1-c1ccncc1`, the log fold change Tl+ flux is -0.015 in the test on F380Y/beta2Delta; -0.0201 in the test on F380Y/beta4; 0.0127 in test [1]; -0.0168 in the test with R275C; -0.000763 in the test with R275C/beta1; 0.0393 in the test with R275C/beta2Delta. Besides, the log fold change Tl+ flux in the test on R275C/beta4 is 0.0209; in the test with R275C/Slo1WT/beta2 it was 0.0443.
With `COc1cc(C)nc(-n2nc(C)cc2OC)n1`, the log fold change Tl+ flux is -0.0214 with F380Y/beta2Delta; -0.018 in the test on F380Y/beta4; -0.00579 in test [1]; 0.031 with R275C; 0.00544 in the test on R275C/beta1; 0.0107 in the test with R275C/beta2Delta. Moreover, the log fold change Tl+ flux in the test on R275C/beta4 is -0.0217; with R275C/Slo1WT/beta2 it was -0.00369.
Take `CCCOc1ccc(C(=O)OCCN(CC)CC)cc1N`: the log fold change Tl+ flux with F380Y/beta2Delta was 0.0489; in the test with F380Y/beta4 it was 0.0262; in test [1] it was 0.00339; in the test on R275C, 0.0442; with R275C/beta1, -0.0232; in the test with R275C/beta2Delta, 0.0224. Further, the log fold change Tl+ flux was 0.00943 in the test on R275C/beta4 and -0.0584 in the test with R275C/Slo1WT/beta2.
For the compound `O=C(NCCN1CCOCC1)c1ccc(Cl)cc1`, the log fold change Tl+ flux in the test on F380Y/beta2Delta was -0.0313; with F380Y/beta4 it was -0.0725; in test [1], -0.000886; with R275C, -0.0119; in the test on R275C/beta1, -0.015; in the test with R275C/beta2Delta, -0.0276. Besides, the log fold change Tl+ flux in the test on R275C/beta4 is -0.0049; in the test on R275C/Slo1WT/beta2 it was -0.0216.
With `Oc1ccc(C2CNCCc3c2cc(O)c(O)c3Cl)cc1` (stereo not given), the log fold change Tl+ flux was 0.057 in the test with F380Y/beta2Delta; 0.0586 with F380Y/beta4; 0.0552 in test [1]; -0.0214 with R275C; 0.0235 in the test with R275C/beta1; 0.0656 in the test with R275C/beta2Delta. Moreover, the log fold change Tl+ flux in the test with R275C/beta4 is 0.0211; with R275C/Slo1WT/beta2 it was 0.0233.
For the compound `CN1CCC(=C2c3ccccc3C=Cc3ccccc32)CC1`, the log fold change Tl+ flux in the test on F380Y/beta2Delta was 0.14 (active); with F380Y/beta4 it was 0.137 (active); in test [1] it was -0.0742; in the test with R275C, -0.0182; with R275C/beta1 it was 0.194 (active); in the test on R275C/beta2Delta, 0.144 (active). Moreover, the values for the log fold change Tl+ flux with R275C/beta4 and with R275C/Slo1WT/beta2 were 0.0955 (active) and 0.0256, respectively.
Take `Cn1c(NCCN(CCO)CCCc2ccc([N+](=O)[O-])cc2)cc(=O)n(C)c1=O`: the log fold change Tl+ flux is -0.007 in the test on F380Y/beta2Delta; -0.0379 in the test on F380Y/beta4; 0.0127 in test [1]; -0.128 (active) in the test with R275C; -0.0368 in the test with R275C/beta1; 0.012 in the test on R275C/beta2Delta. Besides, the log fold change Tl+ flux in the test with R275C/beta4 is -0.00107; in the test with R275C/Slo1WT/beta2, 0.0338.
Take `CC(=O)Oc1ccccc1C(=O)Nc1ncc([N+](=O)[O-])s1`: the log fold change Tl+ flux is -0.0604 with F380Y/beta2Delta; -0.0482 in the test on F380Y/beta4; 0.139 (active) in test [1]; -0.00393 in the test on R275C; 0.0452 in the test on R275C/beta1; 0.237 (active) with R275C/beta2Delta. The log fold change Tl+ flux was 0.0513 in the test with R275C/beta4 and 0.00625 in the test on R275C/Slo1WT/beta2.
For `COc1cc2nc(N3CCN(C(=O)C4COc5ccccc5O4)CC3)nc(N)c2cc1OC` (stereo not given), the log fold change Tl+ flux with F380Y/beta2Delta is -0.269 (active); in the test on F380Y/beta4, -0.235 (active); in test [1] it was -0.00742; with R275C it was -0.0618; in the test with R275C/beta1, 0.0698; with R275C/beta2Delta, -0.0306. For the same compound, the results for the log fold change Tl+ flux with R275C/beta4 and in the test with R275C/Slo1WT/beta2 were -0.0729 and 0.00736, respectively.
Consider `Nc1nc(N)nc(-c2cc(Cl)ccc2Cl)n1`, for which the log fold change Tl+ flux in the test with F380Y/beta2Delta is -0.0416; with F380Y/beta4 it was -0.00342; in test [1], -0.0223; in the test on R275C it was -0.0835; in the test on R275C/beta1, -0.0137; with R275C/beta2Delta it was -0.0163. Moreover, the log fold change Tl+ flux was -0.0246 in the test with R275C/beta4 and -0.0527 in the test on R275C/Slo1WT/beta2.
Take `C[C@@H]1C[C@H]2[C@@H]3CCC4=CC(=O)C=C[C@]4(C)[C@@]3(F)[C@@H](O)C[C@]2(C)[C@H]1C(=O)CO`: the log fold change Tl+ flux was 0.0651 in the test with F380Y/beta2Delta; 0.0601 in the test on F380Y/beta4; 0.0369 in test [1]; -0.061 in the test on R275C; 0.178 (active) with R275C/beta1; 0.0622 in the test with R275C/beta2Delta. Further, the results for the log fold change Tl+ flux in the test with R275C/beta4 and with R275C/Slo1WT/beta2 were 0.0336 and 0.0113, respectively.
For `Cn1nnc2c(C(N)=O)ncn2c1=O`, the log fold change Tl+ flux is -0.0261 in the test with F380Y/beta2Delta; -0.0309 in the test on F380Y/beta4; 0.0144 in test [1]; -0.00524 in the test on R275C; -0.0169 in the test on R275C/beta1; 0.0357 with R275C/beta2Delta. Further, the log fold change Tl+ flux is -0.0137 with R275C/beta4 and 0.06 in the test on R275C/Slo1WT/beta2.
`Cc1cccc(C)c1NC(=O)C(C)N` (stereo not given): the log fold change Tl+ flux in the test on F380Y/beta2Delta was 0.0308; in the test with F380Y/beta4 it was 0.00908; in test [1], -0.00222; with R275C it was 0.0212; with R275C/beta1, -0.0204; in the test on R275C/beta2Delta, -0.0462. Besides, the log fold change Tl+ flux with R275C/beta4 was -0.0241; in the test on R275C/Slo1WT/beta2, 0.0922 (active).
